Source: PubChem BioAssay
Compounds with a hit are over-represented: about 2.5% of the library has one in this group of screens.
Cruzain noTriton: inhibitors of Trypanosoma cruzi cruzain without detergent; 200,000 compounds, 2.3% hits; P25779; AID 1476; purified cruzain, Z-FR-AMC fluorescence, no detergent; Potency, µM, actives largely listed as inhibitors; further: nearly all actives have a fitted effect of over 40% in size
Target sequence (P25779 123-467 limits assumed): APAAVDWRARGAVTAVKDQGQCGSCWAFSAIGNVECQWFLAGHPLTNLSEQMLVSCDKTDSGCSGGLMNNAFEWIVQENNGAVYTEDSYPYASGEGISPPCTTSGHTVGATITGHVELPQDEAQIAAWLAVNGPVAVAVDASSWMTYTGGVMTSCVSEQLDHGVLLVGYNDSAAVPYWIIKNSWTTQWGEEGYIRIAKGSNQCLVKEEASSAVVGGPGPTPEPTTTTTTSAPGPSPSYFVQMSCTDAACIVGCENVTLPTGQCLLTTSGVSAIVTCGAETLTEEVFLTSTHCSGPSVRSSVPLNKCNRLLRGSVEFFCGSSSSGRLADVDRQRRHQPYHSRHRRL
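Purified cruzain at 1.5 nM, pre-incubated 15 min with compound at room temperature in 100 mM sodium acetate pH 5.5, 5 mM DTT, 0.00005% Triton X-100. Reaction started with 2 uM Z-FR-AMC; AMC fluorescence increase over 60 s gives rate.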
Cruzain inh Det: cruzain (T. cruzi) inhibition with detergent | AID 1478 | purified cruzain, Z-FR-AMC fluorescence, 0.01% Triton | Potency, µM, actives largely listed as inhibitors | 200,000 compounds, 0.43% hits | P25779; further: nearly all actives have a fitted effect of over 40% in size
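Read-out: AMC fluorescence (360 nm excitation, 450 nm emission), four reads over 2 min, first-to-third difference used. Conditions: cruzain 1.5 nM, Z-FR-AMC 2 uM, pH 5.5 acetate, 5 mM DTT, 0.01% Triton X-100.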
Large screens that a line does not name were inactive; ! = repeats disagree. The call rests on the fitted dose curve; in most records, active means well fitted curve in the direction sought with a large enough effect; inconclusive means small, poorly fitted or top-dose-only effect, or another doubt; inactive means no such curve, though single readings can be large; an effect the other way counts as inactive or inconclusive.

Cc1ccc(-c2csc(N(Cc3ccccc3)C(=O)COc3ccccc3)n2)cc1	Cruzain noTriton 7.9µM
CC(C)(C)c1ccc(CN2N=Nc3ccccc3S2(=O)=O)cc1	Cruzain noTriton inconclusive
Cc1ccc(C(C)C)c2oc(=O)cc(-c3ccc(-c4ccc(C(F)(F)F)cc4)cc3)c12	Cruzain noTriton inconclusive
COC(=O)C1=C(C)OC(N)=C(C#N)C1c1ccc(OC)c(OC)c1OC (stereo not drawn)	none
CCOc1ccc2nc(NC(=S)NCc3ccccc3)sc2c1	Cruzain noTriton 25µM
COc1ccc(Cl)cc1C(=O)NNC(=S)NC(=O)c1cc(-c2ccc(Cl)cc2)nc2ccccc12	Cruzain noTriton 3.2µM
CCc1c(C)c2ccc(O)c(CN3CCN(c4ccccc4)CC3)c2oc1=O	none
Cc1ccc(/C=N/N2CCN(Cc3ccccc3)CC2)s1	none
CC(C)[C@H](O)C1=CCCCC1=O	none
CC(=O)N1CCCc2cc(S(=O)(=O)N(C)CC(=O)Nc3ccc(F)c(Cl)c3)ccc21	none
COc1ccc(-c2nnc(NC(=O)c3ccc(S(=O)(=O)N4CCc5ccccc5C4)cc3)o2)cc1	none
O=C(N/N=C\C=C\c1ccc2c(c1)OCO2)C1COc2cc3ccccc3cc2O1 (stereo not drawn)	Cruzain noTriton 25µM
O=C(NC1=NCCS1)C12CC3CC(C1)CC(C(=O)NC1=NCCS1)(C3)C2	none
CCS(=O)(=O)c1ncc(Cl)c(C(=O)N2CCN(c3cccc(Cl)c3)CC2)n1	none
CC[C@H]1C(c2ccccc2)=NN(c2ccccc2)[C@@H]1CO	Cruzain noTriton inconclusive
Cc1nc(NC(=O)c2ccc(-c3cc4ccccc4oc3=O)cc2)ccc1Br	Cruzain noTriton inconclusive
O=C(c1ccccc1)c1nn(-c2cccc(Cl)c2)c2nc(-c3ccccc3)cc(=O)n12	Cruzain noTriton 25µM
Cc1ccc2nc(-c3ccc(NS(=O)(=O)c4ccccc4)cc3)sc2c1	none
Cc1cccc(C(=O)N2CCc3cc(CNS(=O)(=O)c4ccc(Cl)s4)ccc32)c1	Cruzain noTriton inconclusive
C[C@@]1(CO)[C@H](O)CC[C@]2(C)[C@@H]1CC[C@H]1C[C@H]3C[C@]12CC[C@]3(O)COC(=O)CN	none
Cc1ccccc1NC(=O)Cn1nc(-c2ccc(F)cc2)c2cnc3ccccc3c21	none
O=C(CN1CCc2ccccc21)NCc1ccc2c(c1)OCO2	none
O=S(=O)(CCc1ccccc1)c1nnnn1-c1ccc(F)cc1Br	none
O=C(NCC(c1ccc2c(c1)OCO2)N1CCOCC1)C(=O)Nc1ccccc1 (stereo not drawn)	none
O=C(CSc1oc(-c2ccccc2)nc1S(=O)(=O)c1ccc(Br)cc1)c1ccccc1	Cruzain noTriton 12.6µM
O=C(Nc1ccc(N2CCCC2)cc1)c1ccccc1F	Cruzain noTriton 20µM
COc1ccccc1C(=O)Nc1cc2cc(Br)ccc2oc1=O	Cruzain noTriton 16µM
CCOc1ccc2nc(NC(=O)Nc3ccccc3)sc2c1	Cruzain noTriton inconclusive
CCOC(=O)c1ccc(NC(=O)N2CCOc3ccccc32)cc1	Cruzain noTriton 10µM
Cc1ccc(NS(=O)(=O)c2ccc(Cl)c(NC(=S)NC(=O)C3CCCCC3)c2)cc1Cl	Cruzain noTriton 32µM
CCOc1ccc2nc(NC(=O)CSc3nc4ccccc4c(=O)n3Cc3ccco3)sc2c1	Cruzain noTriton 7.9µM
CC(C)c1ccc(NC(=O)CSc2nc3c(c(=O)[nH]2)CCC3)cc1	Cruzain noTriton 13µM
CCOc1ccc(NC(=O)NC(C)c2c(-n3cccc3)sc(C)c2C)cc1 (stereo not drawn)	none
O=C1OCC2=C1C(c1ccc(F)cc1)Sc1ccccc1N2 (stereo not drawn)	none
Cc1ccc(C(C)C)c(OCCSc2nc(-c3cccs3)nc3cc(=O)[nH]n23)c1	Cruzain noTriton 7.9µM
CCc1ccc2c(c1)c(=O)c(S(=O)(=O)c1ccc(Cl)cc1)cn2CC	none
Cc1sc2ncnc(SCC(=O)NCC(C)C)c2c1C	none
CCOC(=O)c1ccc(N2CCN(c3cccc(Cl)c3)CC2)c(NC(=O)Nc2ccc(Cl)cc2)c1	Cruzain noTriton 4µM
CCOc1cc(/C=N/NC(N)=O)cc(Br)c1OCC(=O)Nc1ccccc1C	Cruzain noTriton inconclusive
O=C(CSc1oc(-c2ccccc2)nc1S(=O)(=O)c1ccccc1)c1ccccc1	Cruzain noTriton inconclusive
Clc1ccc2nc(N3CCN(c4ccccc4)CC3)sc2c1	Cruzain noTriton 20µM
O=C1NC(=S)N/C1=C\c1cccc([N+](=O)[O-])c1	Cruzain noTriton inconclusive
Cc1ccc(C(=O)N(c2ccc(C)cc2)S(=O)(=O)c2ccc(Cl)cc2)cc1	none
Fc1ccc(-c2noc3ncnc(NCCc4ccccc4)c23)cc1	none
O=C(Nc1ccc2c(c1)OCO2)C1Cc2ccccc2CN1S(=O)(=O)c1cccs1 (stereo not drawn)	Cruzain noTriton 25µM
CCOc1ccccc1C(=O)NCC(c1cccs1)S(=O)(=O)c1ccc(F)c(C)c1 (stereo not drawn)	none
CCn1c(-c2nonc2NC(=O)c2ccccc2)nc2ccccc21	none
Fc1cccc(NCc2ccccc2-c2nnc(-c3ccccc3Cl)o2)c1	none
COc1cc(OC)cc(C(=O)Nc2ccc(-c3nc4cc(C(C)C)ccc4o3)cc2)c1	Cruzain noTriton 13µM
CCOc1ccccc1NC(=O)C1=C(C)Nc2ncnn2C1c1ccc(C)o1 (stereo not drawn)	none
C=CCOc1c(Br)cc(/C=N/NC(N)=O)cc1OC	none
O=C1N/C(=C/c2cccn2-c2ccccc2)C(=O)N1Cc1ccc(F)cc1	Cruzain noTriton 13µM
COc1ccc(-c2nc3ccc(C(=O)NCc4ccccc4)cc3nc2-c2ccc(OC)cc2)cc1	none
CC(=O)N=c1sc2ccccc2n1C	none
CC(C)(C)c1ccc(OCC2CO2)cc1 (stereo not drawn)	none
CCOC(=O)c1cc(-c2ccccc2)sc1NC(=O)CC	none
COc1cccc(C(=O)n2nc(-c3ccco3)nc2NCc2cccs2)c1	none
N#CCc1c(C#N)c(N)nc(N2CCN(c3ccc(F)cc3)CC2)c1C#N	Cruzain noTriton 16µM
COc1ccc(-c2cc(-c3ccccc3)c(C#N)c(SCC(O)CS(=O)(=O)Cc3ccc(Cl)cc3)n2)cc1 (stereo not drawn)	Cruzain noTriton inconclusive
COc1ccc(NC(=O)CC2C(=O)N(c3ccc(C)cc3)C(=O)N2Cc2ccc(C)cc2)cc1 (stereo not drawn)	none
Cc1sc2ncnc(SCC(=O)c3ccc(Cl)s3)c2c1C	Cruzain noTriton 10µM
N=P(N1CCOCC1)(N1CCOCC1)C12CC3CC(CC(C3)C1)C2	Cruzain noTriton 25µM, Cruzain inh Det 28µM
CCOC(=O)c1c(C)[nH]c(CCC(=O)NCc2ccc(N(C)C)cc2)c1C	none
Cc1noc2ncc(C(=O)c3cc(F)ccc3O)cc12	none
COc1cc2nc(N(C)CCCNC(=O)[C@@H]3CCCO3)nc(N)c2cc1OC	none
COc1ccc(CNC(=O)Cc2c(C)c3cc4c(C)coc4cc3oc2=O)cc1OC	none
COC(=O)c1scc(-c2ccc(C)cc2)c1S(=O)(=O)N1CCN(c2ccc(F)cc2)CC1	none
COc1ccccc1C(c1c(O)cc(C)n(Cc2ccco2)c1=O)N1CCCCC1 (stereo not drawn)	Cruzain noTriton inconclusive
Cc1ccc(-c2nc(CS(=O)(=O)CC(=O)NC(C)CCc3ccccc3)c(C)o2)cc1 (stereo not drawn)	Cruzain noTriton inconclusive
COc1ccc(CNC(=O)C(=O)Nc2c3c(nn2-c2ccccc2)CSC3)cc1	Cruzain noTriton 25.1µM
CCOC(=O)c1c(NC(=O)c2ccc(S(=O)(=O)N3CCC(C)CC3)cc2)sc2c1CCN(CC)C2	none
